Results: PubChem BioAssay AID1159580 (chemical genetic matrix, 2015)
Values joined by “and” are separate entries in the source; they are usually repeats but may differ in a detail not shown here. Equal entries are not always repeated. About 2,000 (36%) of roughly 5,500 compounds were called active. Roughly 18% stayed inconclusive and do not appear here. Cut-off read from the data, not from the text of the source: active = normalized growth mostly below about 0.91 (no sharp cut-off); inconclusive = no clear call, values can overlap the other calls; inactive = mostly above about 0.92. Some of the results follow.

Assay: chemical genetic growth profiling, strain panel (AID 1159580);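 note: tested at 20 µM; growth read once vehicle control cultures reached saturation at 30 °C; 1 = growth at the plate median or of vehicle wells; lower values mean less growth of the strain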
Settings: S. cerevisiae deletion strains, growth OD

Measured: normalized growth

CCOC(=O)[C@H](CCc1ccccc1)N[C@H]1CCc2ccccc2N(CC(=O)O)C1=O
inactive: locus YAL013W, strain DEP1, hits give low values 0.989 | locus YAL021C, strain ccr4, hits give low values 0.961 | locus YAL026C, strain drs2, hits give low values 0.959 | locus YAL030W, strain snc1, hits give low values 0.992 | locus YBL061C, strain skt5, hits give low values 0.988 | locus YBR009C, strain hhf1, hits give low values 0.973 | locus YBR021W, strain FUR4, hits give low values 0.978 | locus YBR023C, strain chs3, hits give low values 0.989 | locus YBR171W, strain sec66, hits give low values 0.976 | locus YBR229C, strain ROT2, hits give low values 0.986 | locus YBR231C, strain swc5, hits give low values 0.96 | locus YBR279W, strain paf1, hits give low values 0.987 | locus YCL011C, strain gbp2, hits give low values 0.992 | locus YCL016C, strain dcc1, hits give low values 0.981 | locus YCL029C, strain bik1, hits give low values 0.966 | locus YCL061C, strain MRC1, hits give low values 0.979 | locus YCL069W, strain vba3, hits give low values 0.99 | locus YCR088W, strain abp1, hits give low values 0.975 | locus YDL005C, strain med2, hits give low values 0.972 | locus YDL035C, strain GPR1, hits give low values 0.998 | locus YDL040C, strain nat1, hits give low values 0.995 | locus YDL074C, strain BRE1, hits give low values 0.998 | locus YDL101C, strain DUN1, hits give low values 0.983 | locus YDL134C, strain PPH21, hits give low values 0.998 | locus YDL185W, strain tfp1, hits give low values 0.978 | locus YDL192W, strain arf1, hits give low values 0.97 | locus YDR001C, strain nth1, hits give low values 1.01 | locus YDR069C, strain doa4, hits give low values 0.978 | locus YDR101C, strain arx1, hits give low values 0.98 | locus YDR137W, strain rgp1, hits give low values 0.992 | locus YDR150W, strain NUM1, hits give low values 0.987 | locus YDR159W, strain sac3, hits give low values 1.01 | locus YDR162C, strain NBP2, hits give low values 0.987 | locus YDR195W, strain ref2 0.961 | locus YDR297W, strain sur2, hits give low values 0.99 | locus YDR318W, strain mcm21, hits give low values 0.977 | locus YDR334W, strain swr1, hits give low values 0.988 | locus YDR335W, strain msn5, hits give low values 0.983 | locus YDR388W, hits give low values 0.976 | locus YDR392W, strain spt3, hits give low values 0.963 | locus YDR502C, strain sam2, hits give low values 0.985 | locus YEL003W, strain gim4, hits give low values 0.992 | locus YEL037C, strain rad23, hits give low values 0.982 | locus YEL061C, strain CIN8 (second series), hits give low values 0.986 | locus YEL061C, strain CIN8, hits give low values 0.989 | locus YER015W, strain faa2, hits give low values 0.985 | locus YER016W, strain bim1, hits give low values 0.979 | locus YER110C, hits give low values 0.979 | locus YER111C, strain swi4, hits give low values 1 | locus YER155C, strain BEM2 (second series), hits give low values 0.902 | locus YER155C, strain BEM2, hits give low values 0.984 | locus YER167W, strain BCK2, hits give low values 0.984 | locus YFR010W, strain ubp6, hits give low values 0.982 | locus YGL078C, strain dbp3, hits give low values 0.977 | locus YGL086W, strain mad1, hits give low values 0.988 | locus YGL167C, strain pmr1, hits give low values 0.983 | locus YGL173C, strain kem1, hits give low values 0.974 | locus YGL227W, strain vid30, hits give low values 0.965 | locus YGL240W, strain doc1, hits give low values 0.949 | locus YGL248W, strain PDE1, hits give low values 0.983 | locus YGL253W, strain hxk2, hits give low values 0.999 | locus YGR078C, strain PAC10, hits give low values 1.01 | locus YGR135W, strain pre9, hits give low values 0.985 | locus YGR229C, strain SMI1, hits give low values 0.994 | locus YGR252W, strain gcn5, hits give low values 1.04 | locus YHR013C, strain ard1, hits give low values 0.977 | locus YHR027C, strain rpn1, hits give low values 0.992 | locus YHR030C, strain SLT2, hits give low values 0.981 and 0.964 | locus YHR079C, strain IRE1 (second series), hits give low values 0.969 | locus YHR079C, strain IRE1, hits give low values 0.964 | locus YHR094C, strain hxt1, hits give low values 0.976 | locus YHR129C, strain ARP1, hits give low values 0.988 | locus YHR142W, strain chs7, hits give low values 0.986 | locus YHR200W, strain rpn10, hits give low values 0.979 | locus YIL066C, strain RNR3, hits give low values 0.985 | locus YIL073C, strain SPO22, hits give low values 1.01 | locus YIL125W, strain kgd1, hits give low values 0.978 | locus YIR030C, strain dcg1, hits give low values 0.968 | locus YJL092W, strain hpr5, hits give low values 0.988 | locus YJL095W, strain BCK1 (second series), hits give low values 0.979 | locus YJL095W, strain BCK1, hits give low values 0.99 and 0.984 | locus YJL115W, strain asf1, hits give low values 0.969 | locus YJL129C, strain trk1, hits give low values 0.973 | locus YJL134W, strain LCB3, hits give low values 0.979 | locus YJL154C, strain vps35, hits give low values 0.992 | locus YJL164C, strain tpk1, hits give low values 0.97 | locus YJL166W, strain qcr8, hits give low values 0.964 | locus YJL168C, strain set2, hits give low values 0.973 | locus YJL187C, strain SWE1 (second series), hits give low values 0.986 | locus YJR043C, strain POL32, hits give low values 0.984 | locus YJR066W, strain TOR1, hits give low values 0.942
